Test [1] can be described thus: resazurin metabolic signal in HepG2 cells – cell-based, resazurin fluorescence, 24 h, PK04 Diversity Set, profiling panel (AID 1172). Note: test concentration not given here. Conditions: HepG2 viability, higher = more signal. Background: The colour change of resazurin is a common sign of viable cells or microbes.
Test [2] in a line: budding yeast growth changes without added modifier – OD600, strain BY4716, 24 h, basal condition, primary screen (AID 1173). Conditions: S. cerevisiae BY4716 growth, OD600, 24 h; higher = more signal, called active from +8 up or from −8 down.
Test [3] is described as follows: viability profiling in MM1S myeloma cells – cell-based, resazurin fluorescence, basal, 24 h, PK04 Diversity Set, profiling panel (AID 1174).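 Note: MM1S multiple myeloma cell line; test concentration not given here.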 The following applies: higher = more signal, called active from +8 up or from −8 down.
Test [4] concerns the target Dihydroorotate dehydrogenase (quinone), mitochondrial (Plasmodium falciparum (isolate 3D7)) (UniProt Q08210). The test can be described thus: inhibition of P. falciparum DHODH – biochemical, C-terminal His tag, absorbance 600 nm, primary screen (AID 1175).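 Note: recombinant parasite enzyme with a five histidine tag at its C terminus; test concentration not given here.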 The following applies: PfDHODH enzyme, DCIP absorbance 600 nm; higher = more signal, called active from +8 up or from −8 down.

Test [5] can be described thus: inhibition of PAO1 biofilm formation – strain PAO1, LB-PBS medium, absorbance 600 nm, primary screen (AID 1176). Note: test concentration not given here. Conditions: P. aeruginosa PAO1 growth/biofilm, A600, 12 h; higher = more signal.
The nature of test [6]: growth modulation of vineyard yeast isolate – strain RM11-1a, OD600, basal, 24 h, primary screen (AID 1177).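 Note: cultures grown under basal conditions with no added stressor; test concentration not given here.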 Conditions: S. cerevisiae RM11-1a growth, OD600, 24 h; higher = more signal, called active from +8 up or from −8 down.
Test [7] is described as follows: growth of efflux-deficient E. coli DRC39 – strain DRC39, OD650, 24 h, E. coli filamentation inducers, primary screen (AID 1178).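 Note: growth measured as culture turbidity by optical density at 650 nm; test concentration not given here.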 Conditions: E. coli DRC39 acrAB, higher = more signal, called active from +8 up or from −8 down.
The nature of test [8]: growth of efflux-deficient E. coli DRC39 – strain DRC39, OD650, 48 h, E. coli filamentation inducers, primary screen (AID 1179).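 Note: screen aims at cell division blockers that make cells filament.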 Conditions: E. coli DRC39 delta-acrAB growth, higher = more signal, called active from +8 up or from −8 down.
Test [9] can be described thus: viability profiling in RPMI8226 myeloma cells – cell-based, resazurin fluorescence, basal, 24 h, PK04 Diversity Set, profiling panel (AID 1180).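 Note: RPMI8826 multiple myeloma cell line at 5000 cells per well; test concentration not given here.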 The following applies: higher = more signal.
Test [10] deals with E3 ubiquitin-protein ligase XIAP (Homo sapiens) (UniProt P98170). The test can be described thus: small molecules binding XIAP protein – biophysical, small-molecule microarray, fluorescence 635 nm, primary screen (AID 1181).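 Note: score merges 667 nm emission and signal to noise over triplicate slides.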 The following applies: higher = more signal.

Activity calls are given as the source filed them. Unless noted, the rule behind the calls is not given here.

Sequence of Dihydroorotate dehydrogenase (quinone), mitochondrial (Plasmodium falciparum (isolate 3D7)) (Q08210 whole entry, looked up): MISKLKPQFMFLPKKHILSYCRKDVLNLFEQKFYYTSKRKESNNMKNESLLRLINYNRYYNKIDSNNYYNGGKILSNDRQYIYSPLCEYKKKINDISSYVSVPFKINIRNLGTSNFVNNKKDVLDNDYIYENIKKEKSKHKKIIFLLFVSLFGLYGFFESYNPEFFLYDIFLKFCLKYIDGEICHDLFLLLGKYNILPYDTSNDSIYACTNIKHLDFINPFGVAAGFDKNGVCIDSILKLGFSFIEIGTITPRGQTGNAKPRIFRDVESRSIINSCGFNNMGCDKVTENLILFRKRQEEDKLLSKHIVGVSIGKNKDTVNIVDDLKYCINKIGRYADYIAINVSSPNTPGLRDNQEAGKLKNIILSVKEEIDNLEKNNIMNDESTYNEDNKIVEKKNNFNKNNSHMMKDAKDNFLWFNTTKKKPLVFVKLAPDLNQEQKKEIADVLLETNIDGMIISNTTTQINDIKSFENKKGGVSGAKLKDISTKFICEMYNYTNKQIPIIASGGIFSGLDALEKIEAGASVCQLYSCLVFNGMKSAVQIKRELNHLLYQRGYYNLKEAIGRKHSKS
Sequence of E3 ubiquitin-protein ligase XIAP (Homo sapiens) (P98170 whole entry, looked up): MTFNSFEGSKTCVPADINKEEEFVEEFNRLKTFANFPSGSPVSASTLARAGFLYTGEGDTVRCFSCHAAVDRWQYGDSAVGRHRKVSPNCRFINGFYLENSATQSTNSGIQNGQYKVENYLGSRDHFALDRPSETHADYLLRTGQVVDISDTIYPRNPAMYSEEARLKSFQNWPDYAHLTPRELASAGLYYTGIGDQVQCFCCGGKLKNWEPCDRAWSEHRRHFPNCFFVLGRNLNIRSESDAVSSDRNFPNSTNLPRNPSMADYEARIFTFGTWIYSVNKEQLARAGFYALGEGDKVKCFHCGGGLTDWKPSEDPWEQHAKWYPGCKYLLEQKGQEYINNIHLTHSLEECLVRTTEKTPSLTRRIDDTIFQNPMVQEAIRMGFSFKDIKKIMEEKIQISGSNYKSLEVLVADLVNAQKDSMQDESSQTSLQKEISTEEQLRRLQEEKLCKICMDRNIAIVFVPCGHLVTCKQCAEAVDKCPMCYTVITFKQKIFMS

For `O=C1OCC=C[C@H]2OC34C=CCN(c5ccc6ccccc6c5)C(=O)[C@H]3N(CCO)C(=O)[C@@H]4[C@@H]12` (stereo not given in full), the z-score is -0.147 in test [1]; -0.204 (inactive) in test [2]; 0.0073 (inactive) in [3]; -0.649 (inactive) in [5]; 0.195 (inactive) in test [6]; -0.246 (inactive) in test [7]. Besides, the z-score in test [8] is -0.118 (inactive); in test [9], 0.403. Moreover, the composite z-score in test [4] is -1.47 (inactive); in test [10] it was 0.0896.

Regarding `CC(=O)NCCCC[C@@H]1NC(=O)[C@@H]2C[C@H](C(=O)NCc3ccc(F)cc3)[C@H](c3ccc(O)cc3)N2C1=O`, the z-score in [1] is -0.0579; in [2] it was -0.462 (inactive); in [3] it was -0.276 (inactive); in test [5] it was -0.226 (inactive); in test [6], -0.985 (inactive); in test [7], 0.304 (inactive). The z-score is -0.598 (inactive) in test [8] and 0.473 in test [9]. Further, the composite z-score is -1.13 (inactive) in [4] and 0.105 in test [10].

Consider `C=C(C(=O)CC[C@H](OC(=O)c1cccnc1)c1ccccc1OCCO)C(C)C`, for which the z-score in test [1] is 0.3; in test [2] it was -0.993 (inactive); in test [3] it was -1.5 (inactive); in test [5], 0.686 (inactive); in [6] it was -0.237 (inactive); in test [7] it was 0.283 (inactive). For the same compound, the z-score in test [8] is 0.237 (inactive); in test [9] it was -2.14. Also, the composite z-score in test [4] was -0.429 (inactive); in test [10], -0.0994.

Take `COCC1=C([C@H](O)CCc2ccccc2)[C@H](CO)[C@@H]2C(=O)N(Cc3ccccc3)C(=O)[C@@H]2C1`: the z-score in test [1] is -0.062; in test [2] it was -1.55 (inactive); in test [3], 0.0871 (inactive); in [5], -0.295 (inactive); in test [6], 0.723 (inactive); in test [7] it was 1.09 (inactive). Also, the z-score in test [8] was 0.738 (inactive); in test [9] it was 0.449. In addition, the composite z-score in test [4] is -1.91 (inactive); in test [10] it was -0.031.

With `COCCn1c(C(=O)N2CCCC2)cc2c1C[C@H]1CN(C(=O)c3ccccc3)[C@@](Cc3ccc(OC)cc3)(C(=O)OC)[C@@H]21`, the z-score in [1] was -0.818; in [2] it was -0.35 (inactive); in test [3], -0.716 (inactive); in test [5] it was 0.576 (inactive); in test [6], -0.944 (inactive); in test [7], -0.0628 (inactive). In addition, the z-score was 0.763 (inactive) in test [8] and -0.939 in test [9]. The composite z-score in test [4] is -1.79 (inactive); in [10], 0.232.

With `C=CCC(OC(C)=O)[C@@H]1[C@@H](N(Cc2ccc(-c3ccccc3)cc2)C(=O)c2ccc(C)cc2)c2cc(OCCCO)ccc2N1C(=O)Cc1ccc(OC)cc1` (stereo not given in full), the z-score was 0.989 in [1]; -0.397 (inactive) in test [2]; 1.02 (inactive) in test [3]; -0.312 (inactive) in test [5]; -1.65 (inactive) in test [6]; -0.104 (inactive) in test [7]. Besides, the results for the z-score in test [8] and in test [9] were 0.393 (inactive) and 0.72, respectively. For the same compound, the composite z-score was -1.17 (inactive) in [4] and -0.165 in test [10].

For `C=C(CCCC)C(=O)CC[C@H](OC(=O)c1ccccc1-c1ccccc1C(=O)O)c1ccc(CO)o1`, the z-score was 0.985 in [1]; 0.671 (inactive) in test [2]; 0.319 (inactive) in [3]; 0.497 (inactive) in [5]; 0.996 (inactive) in test [6]; -0.154 (inactive) in test [7]. In addition, the z-score in test [8] was 0.16 (inactive); in [9] it was 0.64. Besides, the composite z-score in test [4] was -0.72 (inactive); in test [10] it was -0.154.

In the case of `COc1ccc(C#Cc2ccc3c(c2)[C@]2(C(=O)N3)[C@H](C(=O)N3CCc4cc(OC)c(OC)cc4C3)[C@H]3C(=O)O[C@H](c4ccccc4)[C@H](c4ccccc4)N3[C@@H]2c2ccc(OCCO)cc2)cc1`, the z-score in test [1] was 0.0594; in test [2], 2.37 (inactive); in test [3], -0.0819 (inactive); in test [5], 1.66 (inactive); in test [6] it was 4.19 (inactive); in [7], 0.452 (inactive). For the same compound, the figures for the z-score in [8] and in test [9] were 0.593 (inactive) and 1.5, respectively. Moreover, the composite z-score is -1.04 (inactive) in test [4] and -0.209 in test [10].

As to `[N-]=[N+]=NCc1ccccc1C[C@]1(C(N)=O)N=C(c2ccc(OCCCO)cc2)O[C@H]1c1ccccc1N=[N+]=[N-]`, the z-score in test [1] was 0.776; in test [2] it was 0.603 (inactive); in test [3], -1.2 (inactive); in test [5], 1.54 (inactive); in [6], 2.09 (inactive); in test [7] it was 0.616 (inactive). The z-score in [8] was 0.116 (inactive); in test [9], -1.24. For the same compound, the values for the composite z-score in test [4] and in [10] were 1.56 (inactive) and -0.0444, respectively.

Source of the values: PubChem BioAssay.
